Among all 300,000 compounds or so, about 3,700 (1.2%) were called active. About 20% were inconclusive and are not listed. The call rests on the fitted dose curve; tested in HEK293 cells. The entries come from a sample that favours actives as a whole.
experiment: qHTS for Inhibitors of binding or entry into cells for Lassa Virus; details: Lassa virus pseudotype entry inhibition, cell reporter; series mostly up to 37.9 µM; activity change, negative = inhibition: at the top concentration; further: nearly all actives have a fitted effect of over 50% in size
On the % scale 0 is the no-effect control and ±100 the full control effect; potency means the concentration at half of the fitted maximal effect.

Structure (SMILES) | activity change, negative = inhibition | Potency
COC(=O)C=C[C@H]1c2ccccc2[C@@H](OC)[C@@H]1C | -0.222% [at 14.3 µM] (inactive) | 
Cc1ccc(OCC(=O)NNC(=S)NCc2ccccc2)cc1 | -3.7% (inactive) | 
CCN(CC)S(=O)(=O)c1ccc(N(C)Cc2cccc(OC)c2OC)nc1 | -66.7% (inactive) | 
CC(Nc1ccc([N+](=O)[O-])cc1[N+](=O)[O-])c1ccccc1 (centres undefined) | 0.308% (inactive) | 
COc1ccc(/C=C(/NC(=O)c2ccco2)C(=O)Nc2ccc(C(C)=O)cc2)cc1 | -17.3% (inactive) | 
Cc1cc(F)ccc1NC(=S)NCCc1ccccc1 | -24.8% [at 46.1 µM] (inactive) | 
COc1cc2cc(C(=O)N/N=C/c3cccc(OC)c3OC)[nH]c2cc1OC | -18.4% [at 46.1 µM] (inactive) | 
CCOC(=O)C1=C(NC(=S)NC(=O)c2ccccc2)c2ccccc2CC1(C)C |  | 1.41 µM (active)
CCN1CCN(C(=O)c2ccccc2N(C)S(=O)(=O)c2ccc(C)cc2)CC1 | -16.6% (inactive) | 
CCCCCCCCn1c2c(c(=N)c3c1CCC3)CCCC2 |  | 5.62 µM (active)
Cc1ccccc1NC(=O)c1cc(S(=O)(=O)N2CCOCC2)cs1 | 11.5% (inactive) | 
c1ccc2c(NC3C4CC5CC(C4)CC3C5)nc(N3CCOCC3)nc2c1 (centres undefined) | -20.9% (inactive) | 
Cc1cc2c(cc3c(SCc4nc(-c5ccccc5)oc4C)nnc(C)n32)o1 | 28.3% [at 46.1 µM] (inactive) | 
CS(=O)(=O)c1ccc(-c2nnc(NC(=O)c3ccc4c(c3)OCCO4)o2)cc1 | -1.29% [at 46.1 µM] (inactive) | 
COC(=O)c1cc(C(=O)NC(C)C2CC3CCC2C3)cc([N+](=O)[O-])c1 (centres undefined) | 1.88% (inactive) | 
COc1cccc(/C=N/Nc2ncc(C(F)(F)F)cc2Cl)c1O |  | 7.94 µM (active)
c1ccc2c(c1)C(=NC1CCCCC1)NC2=NC1CCCCC1 |  | 13 µM (active)
Cc1ccc2oc(=O)c3cnn(CC(=O)N4CCN(c5cccc(Cl)c5)CC4)c3c2c1 | -7.95% [at 46.1 µM] (inactive) | 
COc1ccccc1C(=O)c1ccccc1C(=O)c1ccccc1 | -0.819% [at 46.1 µM] (inactive) | 
Cc1[nH]c2ccc(S(N)(=O)=O)cc2c1C | 13.6% (inactive) | 
Cc1cc(Br)ccc1NC(=S)NC1CCCC1 | -13% [at 46.1 µM] (inactive) | 
c1ccc2c(c1)[I+]c1ccccc1-2 |  | 0.259 µM (active)

Structure (SMILES) | activity change, negative = inhibition | Potency
CC(Sc1nc2ccccc2c(=O)n1Cc1ccco1)C(=O)c1ccccc1 (centres undefined) |  | 4.11 µM (active)
CNC(=O)COC(=O)c1cc(-c2ccc(OC)cc2)nc2ccccc12 | -36.8% [at 46.1 µM] (inactive) | 
CCOc1ccc(-c2nnc(-c3ccco3)o2)cc1 |  | 5.8 µM (active)
COCCNc1cc(-c2ccccc2)nc2cc(-c3cccc(F)c3)nn12 | -7.91% [at 46.1 µM] (inactive) | 
Cc1ccc(-c2csc(NC(=O)c3cccs3)n2)cc1 | 0.307% (inactive) | 
COc1ccc2c(c1)C(=O)Nc1cc(Cl)ccc1N2 | 24.4% (inactive) | 
COc1ccccc1N(CCOc1ccccc1)S(=O)(=O)c1ccccc1 | 20.1% [at 46.1 µM] (inactive) | 
Fc1ccc(-n2ncc3c(Nc4ccc(Oc5ccccc5)cc4)ncnc32)cc1 | 27% [at 46.1 µM] (inactive) | 
CCOC(=O)c1c(NC(=O)c2ccc(S(=O)(=O)N(CC)CC)cc2)sc2c1CCCCC2 | 4.06% [at 46.1 µM] (inactive) | 
NC1=NC(c2ccc([N+](=O)[O-])cc2)N(c2ccc(F)cc2)C(N)=N1 (centres undefined) | 28.8% [at 46.1 µM] (inactive) | 
O=C(CN1CCN(c2ccccn2)CC1)N1CCc2ccccc21 | 15.1% (inactive) | 
CSCCC(NS(=O)(=O)c1ccc(C)cc1)C(=O)N(C)CC(=O)Nc1ccccc1Br (centres undefined) | -7.64% (inactive) | 
Cc1cccn2c(=O)c(/C=C3\SC(=S)N(CC(C)C)C3=O)c(NCCCOC(C)C)nc12 | 3.06% (inactive) | 
O=C(CN1CCC(NC(=O)Nc2ccccc2)CC1)Nc1cccc([N+](=O)[O-])c1 | 9.38% (inactive) | 
Cc1cccc(N(C(=O)Cc2cccs2)C(C(=O)NCc2ccco2)c2ccncc2)c1 (centres undefined) | -4.42% (inactive) | 
COc1ccc(C(=O)OCc2cc(=O)n3ccsc3n2)cc1F | 17.1% (inactive) | 
COc1ccc(C(=O)Nc2ccccc2C(=O)NCc2ccco2)cc1 | -0.689% [at 46.1 µM] (inactive) | 
O=C(c1cccs1)n1nc(NCc2ccccc2)nc1NCc1ccccc1 |  | 10 µM (active)
O=c1c(-c2cccc(Cl)c2)c[nH]n1-c1ccccc1 | -0.387% (inactive) | 
Cc1cccc(NC(=S)N2CCC(C(=O)c3ccc(F)cc3)CC2)c1 | 1.61% [at 46.1 µM] (inactive) | 
Cc1ccc(C(=O)NCC(=O)OCC(=O)NC2CCCCCCC2)cc1 | -7.65% [at 46.1 µM] (inactive) | 
Cc1cc(C)nc(Nc2n[nH]c(-c3ccccc3N)n2)n1 |  | 6.31 µM (active)

Structure (SMILES) | activity change, negative = inhibition | Potency
O=C(COc1cccnc1[N+](=O)[O-])Nc1ccc(Cl)cc1F | -13.2% [at 46.1 µM] (inactive) | 
Fc1cc(Br)ccc1NC(=S)Nc1cccnc1 | -0.674% [at 46.1 µM] (inactive) | 
Oc1cccc(CCc2ccccn2)c1 | 12.1% (inactive) | 
O=C(Nc1ccc(N2CCOCC2)cc1)c1ccc2c(c1)OCO2 | -22.7% (inactive) | 
OC(COc1ccc2ccccc2c1)Cn1cncn1 (centres undefined) | 0% (inactive) | 
COc1ccc(C(CNC(=O)c2cc3c(s2)CCCC3)N2CCOCC2)cc1 (centres undefined) | -8.98% [at 46.1 µM] (inactive) | 
O=C(NCC(c1ccco1)N1CCc2ccccc21)c1cccc(F)c1 (centres undefined) | -0.219% (inactive) | 
Oc1cc2c(cc1O)CN(C(=S)NCCc1ccc(Cl)cc1)CCC2 |  | 11.6 µM (active)
COc1ccccc1N1CC(C(=O)Nc2nnc(SCC(=O)NCC3CCCO3)s2)CC1=O (centres undefined) | 3.5% (inactive) | 
CC(C)(C)C(=O)COC(=O)c1cc(S(=O)(=O)N2CCCCC2)ccc1N1CCOCC1 | 4.41% (inactive) | 
O=C(Nc1ccc2ccccc2c1)Nc1ccc2snnc2c1 |  | 12.6 µM (active)
O=C(O)CN1CCN(C(c2ccccc2)c2ccccc2)CC1 | 1.74% [at 46.1 µM] (inactive) | 
CCN(CC(=O)Nc1ccc(OC)cc1)C(=O)c1ccc(Cl)c(S(=O)(=O)N2CCCC2)c1 | -5.74% (inactive) | 
CC1CCCN(CC(=O)Nc2cc(Cl)ccc2Oc2ccccc2)C1 (centres undefined) | 9.3% [at 46.1 µM] (inactive) | 
CCCCCOC(=O)NCCOC(=O)Nc1ccc(C(=O)OCC)cc1 |  | 1.03 µM (active)
CN(C)CCNC(=O)c1[nH]nc2c1CCc1ccccc1-2 | 24.1% (inactive) | 
CC(C)OCCCNC(=O)CN1C(=O)/C(=C/c2ccccc2F)Oc2ccccc21 | 1.39% [at 46.1 µM] (inactive) | 
COc1ccc(C(=O)COC(=O)c2c(C)noc2C)cc1Cl | 2.78% [at 46.1 µM] (inactive) | 
O=C(Nc1cccc(S(=O)(=O)N2CCCCC2)c1)c1ccc2c(c1)OCO2 | -18.9% (inactive) | 
COC(=O)c1cc(C(=O)OC)n2ccc3cc(OC)c(OC)cc3c12 | 21.2% [at 14.3 µM] (inactive) | 
